Shown are actives, neighbours in structure and some others; about 3.9% of the full set was active somewhere.
HSF1 activator: increases HSF-1 driven luciferase reporter signal | NIH3T3-HGL HSF-1 luciferase reporter, MG132, 8 h; 100% = twice DMSO control signal | 1.7% of 300,000 active | activation, % at 9 µM;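 active = mean replicate activation of at least 50% with a set share of replicates each reaching 50%; inconclusive = only one of those two conditions met; inactive = mean below 50% and too few replicates reaching it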
esBAF inh: blocks esBAF chromatin remodeling in mouse ES cells; Bmi1-luciferase knock-in reporter, 24 h; 100% = twice the neutral-well signal; reporter increase, % at 12.5 µM; 2% of 350,000 active; in the data active = activation above about 40%; inconclusive = no clear call, values can overlap the other calls;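 note: a rise in the Bmi1 reporter signal indicates esBAF inhibition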
MITF act: activators of MITF-driven TRPM1 promoter activity in SK-MEL-5 cells; SK-MEL-5 TRPM1-promoter luciferase, 24 h; % of positive control, neutral wells = 0; activation, % at 12.5 µM; 0.75% of 300,000 active; AID 588334;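 active = mean activation of at least 80% with every replicate also reaching 80%; inconclusive = mean reaches 80% but some replicate falls short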
Wnt act: activators of Wnt/beta-catenin signaling; 1.2% of 300,000 active; activation, % at 9.35 µM; AID 743398; Wnt/beta-catenin reporter cell assay, activator, plate reader; in the data active = activation above about 30%, passing the limit was not always enough; inconclusive = no clear call, values can overlap the other calls
HSF1 inhib: HSF1 inhibition; activity change, negative = inhibition, % at 7.5 µM (by protocol); NIH3T3-HGL HSE-luciferase, MG132-induced, luminescence 8 h; active compounds read low; 0.77% of 300,000 active; AID 2098;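 active = more than half of replicate wells show activity change below -50%, luminescence cut by over half; inconclusive = some wells, but at most half, below -50%; inactive = no replicate well below -50%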;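 note: luciferase reports HSF-1 transcriptional activity via heat shock element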
Ring1 derepress: esBAF inhibition confirmed by Ring1 de-repression; shares compounds with esBAF inh; mouse ESC E14, Ring1 mRNA RT-qPCR fold change; fold change at 33 µM; 550 tested, under 10 active;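 active = Ring1 gene expression raised more than 2-fold over untreated cells in both replicates at either tested dose; inconclusive = only one replicate above 2-fold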;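 note: Ring1 transcript normalised to actin housekeeping signal by TaqMan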
Fgf4 repress: confirmation of esBAF inhibitors: Fgf4 repression in mouse ESCs; 4% of 550 active; shares compounds with esBAF inh; Fgf4 expression fold change at 33 µM; mouse ESC E14, Fgf4 mRNA qPCR fold change; active compounds read low;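 active = Fgf4 expression under 0.8 fold of control in both repeat measurements at one or both tested doses; inconclusive = under 0.8 fold in just a single repeat measurement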;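 note: Fgf4 transcript normalised to actin in duplex TaqMan qPCR; cells exposed to compound for 24 h before lysis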
esBAF Bmi1 qPCR: confirmation of esBAF inhibitors: Bmi1 de-repression in mouse ESCs; shares compounds with esBAF inh; mouse ESE14 ES cells, Bmi1 mRNA qPCR fold; active compounds read high; fold change at 33 µM; 550 tested, under 10 active; AID 743180;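 active = Bmi1 expression fold change above 6 at either tested concentration, seen in replicate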;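 note: higher fold means more Bmi1 de-repression and stronger esBAF inhibition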
A549 tox SP: cytotoxicity in A549 cells; shares compounds with esBAF inh; plate reader; cell viability change % (negative = cytotoxic), % at 25 µM, hits read low; 550 tested, under 10 active; call rule not given here
HepG2 tox SP: cytotoxicity in HepG2 cells. shares compounds with esBAF inh. plate reader; active compounds read low. activity change, negative = inhibition, % at 25 µM. 4% of 550 active. AID 743189; in the data active = activity change below about -50%
HEK293 tox SP: HEK293 cell cytotoxicity at single point | shares compounds with esBAF inh | plate reader | activity change, negative = inhibition, % at 25 µM, hits read low | 3% of 550 active | AID 743190; in the data active = activity change below about -38%, passing the limit was not always enough
Hits are given with their value; - = inactive; ? = inconclusive; . = no result given.

SMILES	HSF1 activator	esBAF inh	MITF act	Wnt act	HSF1 inhib	Ring1 derepress	Fgf4 repress	esBAF Bmi1 qPCR	A549 tox SP	HepG2 tox SP	HEK293 tox SP
CCOc1ccccc1NS(=O)(=O)c1cccs1	-	-	.	.	-	.	.	.	.	.	.
OC(c1ccccc1)c1nc(-c2ccc3c(c2)OCO3)cs1 (configuration not stated)	.	61	.	-	.	-	-	-	-	-	-
Clc1ccc(-c2csc(N3CCSCC3)n2)cc1	-	75.9	-	-	-	-	-	-	-	-	-
CSc1cccc(NC(=O)N2CCc3ccc(NC(=O)c4ccccn4)cc3C2)c1	-	60.0	-	-	-	-	-	-	-	-	-
COc1cc(CNc2ccc(S(N)(=O)=O)cc2)ccc1OCc1ccccc1F	.	96.0	.	-	.	-	-	-	-	-	-
CN1CCN(C(=O)[C@H]2[C@H](CO)[C@H]3Cn4c(ccc(C5=CCCC5)c4=O)[C@H]3N2Cc2nccs2)CC1	.	-	.	.	.	.	.	.	.	.	.
COc1ccccc1C(=O)Nc1sc2c(c1C#N)CCC2	-	58.9	-	.	-	-	-	-	-	-	-
O=C(O)c1ccc2c(c1)C(=O)N(CCc1c[nH]c3ccccc13)C2=O	-	47	-	-	-	-	-	-	-	-	-
Cc1cc(C(N)=O)c2ccccc2n1	-	-	-	.	-	.	.	.	.	.	.
COc1ccc(CC(=O)N2CCC(c3ccccc3)C2)cc1 (configuration not stated)	-	.	-	-	-	.	.	.	.	.	.
O=C(O)c1ccc(O)c2ncccc12	.	71	.	-	.	-	-	-	-	-	-
COc1ccc(NC(=O)CSc2nncs2)cc1S(=O)(=O)N1CCCCC1	.	-	-	-	.	.	.	.	.	.	.
Oc1cccc(C=NNc2ccccn2)c1	.	76	-	-	.	-	-	-	-	-	-
COCc1nc2sc3c(c2c(=O)[nH]1)CCCC3	-	.	-	-	-	.	.	.	.	.	.
COc1nc(C)ccc1-c1noc(-c2ccccn2)n1	-	-	-	-	-	.	.	.	.	.	.
N#C[C@@H]1[C@@H](c2ccc(-c3ccncc3)cc2)[C@@H](CO)N1C(=O)C1CCCCC1	.	-	.	.	.	.	.	.	.	.	.
C[C@@H]1CCCCO[C@@H](CN(C)C(=O)Nc2ccc3c(c2)OCO3)[C@@H](C)CN([C@@H](C)CO)C(=O)c2cc(NC(=O)Nc3ccccc3)ccc2O1	.	-	.	.	.	.	.	.	.	.	.
Cc1cc(C)cc(NC(=S)NCC2CCN(C(C)c3ccccc3)C2)c1 (configuration not stated)	-	-	-	-	-	.	.	.	.	.	.
Cn1ccc2c(-c3ccc(C(=O)O)cc3)cc3c(c21)C1CCC3C1 (configuration not stated)	.	66	.	-	.	-	-	-	-	-	-
Oc1ccccc1/C=N/N1CCN(c2ccccn2)CC1	-	78.4	-	37.8	-	-	-	-	-	-	-
Cc1ccc(-c2cc(C(=O)N/N=C/c3ccc([N+](=O)[O-])o3)c3ccccc3n2)o1	.	-	-	-	.	.	.	.	.	.	.
CCCNC(=O)N1C[C@@H]2[C@H](c3ccccc31)[C@@H](CO)N2C(=O)c1ccncc1	.	-	.	.	.	.	.	.	.	.	.
COc1ccc(N/C(C)=C/C(=S)Nc2ccccc2)cc1	-	.	-	.	-	.	.	.	.	.	.
Cc1ccc(C)c(NC(=O)c2cc(-c3cc(C)c(C)cc3O)n[nH]2)c1	-	57.4	99.9	-	-	-	-	-	-	-	-
COc1cccc(N2CCN(C(=O)c3ccc4nc(N5CCCCC5)sc4c3)CC2)c1	-	64	-	-	-	-	?	-	-	-	-
SMILES	HSF1 activator	esBAF inh	MITF act	Wnt act	HSF1 inhib	Ring1 derepress	Fgf4 repress	esBAF Bmi1 qPCR	A549 tox SP	HepG2 tox SP	HEK293 tox SP
O=C(O)C=C1CCN(c2ncc(C(F)(F)F)cc2Cl)CC1	-	63	.	-	-	-	-	-	-	-	-
FC(F)(F)c1ccccc1/C=N/Nc1ccccn1	-	.	-	-	-	.	.	.	.	.	.
Cc1nc2c(sc3nc4c(cc32)COC(C)(C)C4)c(=O)n1Cc1ccccc1	-	63.9	-	.	-	-	-	-	-	-	-
c1ccc(-c2noc(CC3CCCCC3)n2)cc1	-	58.3	?	-	-	-	-	-	-	-	-
CN(C)c1ccc(/C=C/c2ccc3ccccc3[n+]2C)cc1	-	-	-	-	-	.	.	.	.	.	.
O=C(CCNS(=O)(=O)c1cccs1)N1CCc2ccccc2C1	?	67.8	-	-	-	-	-	-	-	-	-
O=C(CN1CCN(C(=O)c2ccc(-c3nc4ccccc4s3)o2)CC1)Nc1ccccc1Cl	.	.	-	-	.	.	.	.	.	.	.
C[C@@H]1CN([C@H](C)CO)C(=O)c2cc(C#CCc3ccccc3)cnc2O[C@@H]1CN(C)C(=O)Cc1cccnc1	.	-	.	.	.	.	.	.	.	.	.
CN1CCCCN2[C@H](CO)[C@@H](c3ccc(-c4ccc(F)cc4)cc3)[C@H]2C1	.	-	.	.	.	.	.	.	.	.	.
COc1ccc2c(=O)c(-c3ccc(OC)c(OC)c3)coc2c1	-	57.9	95.0	-	-	-	-	-	-	-59.9	-
C=CCNc1nc(Cl)nc(Nc2ccccc2)n1	-	60	-	-	-	-	-	-	-	-	-
CC(=O)Nc1nc2ccccc2[nH]1	-	.	-	-	-	.	.	.	.	.	.
O=C(C[C@@H]1CC[C@H]2[C@@H](COC[C@@H](O)CN2C(=O)c2cnccn2)O1)NCc1ccc(F)cc1	.	-	.	.	.	.	.	.	.	.	.
O=C(NCC[C@@H]1CC[C@H](NS(=O)(=O)c2cccc(F)c2)[C@H](CO)O1)C1CCCC1	.	-	.	.	.	.	.	.	.	.	.
C[C@@H]1CN([C@H](C)CO)C(=O)c2cc(-c3cccc(F)c3)cnc2O[C@H]1CN(C)C(=O)c1cccc(F)c1	.	-	.	.	.	.	.	.	.	.	.
CCCN(C)C[C@H]1Oc2cc(-c3ccncc3)ccc2S(=O)(=O)N([C@@H](C)CO)C[C@H]1C	.	-	.	.	.	.	.	.	.	.	.
COc1cccc(-c2noc(C3CCCN(C(=O)CC(C)(C)C)C3)n2)c1 (configuration not stated)	-	82.8	-	-	-	-	-	-	-	-	-

Compound activity: PubChem BioAssay, Broad Institute
